About 79,000 compounds went through this panel and 15% of them were active in at least one assay; those are over-represented in the sample as a whole. Cut-off read from the data, not from the text of the source: active = growth inhibition above about 70%; inactive = the rest.
Experiments:
[1] = NCI Yeast Anticancer Drug Screen. Data for the rad50 strain (AID 155);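 note: 0% = growth of vehicle-only cultures of the same strain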; conditions: S. cerevisiae rad50 strain growth inhibition; at 50.0 µM; stronger effect = higher value
How it was run: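 DNA repair mutant yeast, compound exposure, growth read-out; inhibition is taken relative to vehicle.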

[2] = NCI Yeast Anticancer Drug Screen. Data for the mec2-1 strain (AID 157); conditions: S. cerevisiae mec2-1 strain, at 50.0 µM, stronger effect = higher value
How it was run: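 Strain: mec2-1 (DNA repair/cell cycle alteration). Compound exposure, then growth measured; inhibition expressed relative to vehicle.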

[3] = NCI Yeast Anticancer Drug Screen. Data for the sgs1 mgt1 strain (AID 161);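 note: 0% = growth of cultures given vehicle only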; conditions: S. cerevisiae sgs1 mgt1 strain, at 50.0 µM, stronger effect = higher value
How it was run: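 Mutant yeast exposed to compound; growth scored against vehicle-only wells.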

[4] = NCI Yeast Anticancer Drug Screen. Data for the cln2 rad14 strain (AID 165);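 note: 0% = growth equal to vehicle treated cultures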; conditions: S. cerevisiae cln2 rad14 strain, at 50.0 µM, stronger effect = higher value
How it was run: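 Compounds are applied to the cln2 rad14 yeast strain, and growth is then compared with that of vehicle-treated cultures to give inhibition.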

[5] = NCI Yeast Anticancer Drug Screen. Data for the bub3 strain (AID 167); conditions: S. cerevisiae bub3 mutant strain, at 50.0 µM, stronger effect = higher value
How it was run: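 In this screen, a yeast mutant lacking normal mitotic checkpoint function is challenged with compound. Relative growth versus vehicle gives the inhibition value.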

[6] = NCI Yeast Anticancer Drug Screen. Data for the mlh1 rad18 strain (AID 175); conditions: S. cerevisiae mlh1 rad18 strain growth inhibition; at 50.0 µM; stronger effect = higher value
How it was run: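 Read-out is yeast growth inhibition, calculated against vehicle-only controls. The compound was applied to a strain engineered with DNA damage repair alterations.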

Measured: growth inhibition

Fc1ccc(F)c(C2SCc3nc4ccccc4n32)c1 (stereo not given)
inactive: [1] 19.4% | [2] 19.1% | [3] 33.1% | [4] 25.1% | [5] 16.6% | [6] 24.6%

COC(=O)/C=C/c1ccc(OC(C)=O)c(OC)c1
inactive: [1] -1.9% | [2] 3.55% | [3] -13.6% | [4] -19.1% | [5] 16.6% | [6] -4.9%

Nc1cn[nH]c(=O)n1
inactive: [1] -3.6% | [2] 20.6% | [3] 2% | [4] 13.3% | [5] 10.4% | [6] 2.7%

CC1NC(C(=O)O)Cc2cc(O)c(O)cc21 (stereo not given)
inactive: [1] -21.2% | [2] -36.6% | [3] -30.8% | [4] 5.35% | [5] -34.8% | [6] -49.2%

Cc1ccc(S(=O)(=O)OCC(C)C(c2ccccc2)c2ccccc2)cc1 (stereo not given)
inactive: [1] 7.45% | [2] 1.9% | [3] -4.55% | [4] -20.9% | [5] -3.3% | [6] 0.2%

CCc1c(C(=O)OC)c(C(=O)OC)c(-c2ccc(C)cc2)n1CCn1c(CC)c(C(=O)OC)c(C(=O)OC)c1-c1ccc(C)cc1
inactive: [1] -0.55% | [2] 0.3% | [3] -26.1% | [4] -0.6% | [5] -3.15% | [6] 17.9%

N#Cc1nc(-c2ccccc2C(=O)O)oc1N
inactive: [1] -0.5% | [2] 9.8% | [3] -16.1% | [4] 5.7% | [5] -7.15% | [6] -62%

Cc1c2ccccc2nc(CSc2n[nH]c(=S)s2)[n+]1[O-]
inactive: [1] -8.55% | [2] 18.6% | [3] 8% | [4] -44.5% | [5] 8.5% | [6] 20%

C(=N\NC1=NCCCCN1)/c1ccc2ccccc2c1
inactive: [1] 14.1% | [2] -1.75% | [3] -32% | [4] -34.6% | [5] -2.35% | [6] 7.6%

O=C(OCCO)C1CC2CC1C1(C2)OCCO1 (stereo not given)
inactive: [1] -2% | [2] -13.2% | [3] 13.9% | [4] -12.1% | [5] 42% | [6] 0.5%

CC1(O)CC2C(CC1SC1CC3C(CC1(C)O)C3(C)C)C2(C)C (stereo not given)
inactive: [1] -48.3% | [2] -33.5% | [3] -45.8% | [4] -26.4% | [5] -51.7% | [6] -33%

O=C1NC2(CCCC2)C(=O)N2CCCC12 (stereo not given)
inactive: [1] -8.65% | [2] -17.6% | [3] 17.7% | [4] -5.75% | [5] 0.3% | [6] 27.2%

O=[N+]([O-])C1C=Nc2ccccc2N=C1
inactive: [1] 19.7% | [2] -16.6% | [3] 18.1% | [4] 21.4% | [5] 5% | [6] 19.6%

CC(=O)Nc1ccc(CCNC(=O)c2ccc3ccccc3c2O)cc1
inactive: [1] -21.8% | [2] -33.1% | [3] -15.2% | [4] -6.35% | [5] -11.8% | [6] -13.4%

O=C1C(=O)c2ccccc2C(O)=C1CC=C(Cl)Cl
inactive: [1] -3.9% | [2] 5.5% | [3] -5.6% | [4] -33.1% | [5] 29.9% | [6] -33.6%

C[n+]1c(C2(O)CCCCCCCCCCC2)sc2ccccc21
inactive: [1] 3.8% | [2] 10.1% | [3] 1.5% | [4] -11.3% | [5] 1.4% | [6] 34.4%

CC(=O)N1Cc2c(N)ncnc2C1C (stereo not given)
inactive: [1] -10.9% | [2] -9.45% | [3] -18.8% | [4] -7.25% | [5] -0.25% | [6] -12.2%

O=C(CC(c1ccccc1)N1CCCCC1)OCC1CCCO1 (stereo not given)
inactive: [1] -0.85% | [2] -13.7% | [3] -4.1% | [4] -44.5% | [5] -1.85% | [6] 14.3%

CC(=O)OCC(OC(C)=O)C(OC1OC(COC(C)=O)C(OC(C)=O)C(OC(C)=O)C1OC(C)=O)C(OC(C)=O)c1cnn(-c2ccccc2)n1 (stereo not given)
inactive: [1] -10.7% | [2] -0.1% | [3] -8.15% | [4] -19.4% | [5] -2.65% | [6] -5.75%

CC(NN(C)C(=S)Nc1ccccc1)c1ccccn1 (stereo not given)
inactive: [1] -6.7% | [2] -7.15% | [3] -9.15% | [4] -10.8% | [5] -4.75% | [6] -0.1%
